The panel holds about 83,000 compounds, 20% with a hit somewhere; the sample as a whole holds those more often.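 96-well plates, one dose, 48 hours. Percent growth reported; active if below 10.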 A number with no mark means an inactive call. Activity calls are given as the source filed them.
Tests used:
Assay in all cases: NCI-60 one-dose screen, 48 h (100 = growth as untreated, 0 = no growth, -100 = all killed)
Conditions in all cases: 10 µM unless noted
SR leukemia = test system: SR leukemia
RPMI-8226 leukemia = test system: RPMI-8226 leukemia
OVCAR-8 ovarian = test system: OVCAR-8 ovarian
OVCAR-5 ovarian = test system: OVCAR-5 ovarian
OVCAR-4 ovarian = test system: OVCAR-4 ovarian
SK-OV-3 ovarian = test system: SK-OV-3 ovarian
IGROV1 ovarian = test system: IGROV1 ovarian
OVCAR-3 ovarian = test system: OVCAR-3 ovarian
HS 578T breast = test system: HS 578T breast
NCI/ADR-RES ovarian = test system: NCI/ADR-RES ovarian

SMILES | growth (SR leukemia) | growth (RPMI-8226 leukemia) | growth (OVCAR-8 ovarian) | growth (OVCAR-5 ovarian) | growth (OVCAR-4 ovarian) | growth (SK-OV-3 ovarian) | growth (IGROV1 ovarian) | growth (OVCAR-3 ovarian) | growth (HS 578T breast) | growth (NCI/ADR-RES ovarian)
N#Cc1cnc(NCCc2ccncc2)nc1-n1cnc2ccccc21 | 35.4% | 65.3% | 54% | 66.9% | 74.2% | 25.5% | 29.1% | 76.7% | 72.1% | 64.9%
COc1cc2c(c(OC)c1OC)-c1ccc(OC)c(=O)cc1[C@@H](NC(=O)CCl)CC2 | 36.3% | 20.3% | 8.53% (active) | 22.4% | 42.7% | 15.5% | 14.1% | 8.93% (active) | 63.4% | -39.4% (active)
COc1ccc(C(=O)Nc2cccc(C3CC(=O)c4c(cc(OC)c(OC)c4OC)O3)c2)cc1 (stereo not given) | 13.3% | 11.2% | 17.7% | 46% | 43.5% | 20.6% | 36% | 1.51% (active) | 5.72% (active) | 8.74% (active)
Cc1ccc(NC(=S)NNC(=S)NNc2ccccc2)cc1C | 56.8% | 78.9% | 98.2% | 105% | 114% | 104% | 98.5% | 73.9% | 94.4% | 110%
Cc1cc2c(O)c(-c3cccc(Cl)c3)c3sc(=O)oc3c2cc1C | 18.6% | 12.1% | 41.9% | 106% | 13.4% | 59.4% | 41% | 18.6% | 48.2% | 56.3%
C=C1C(=O)O[C@H]2[C@H]1CC/C(COC(=O)NCc1ccc(Cn3c(=O)sn(CCI)c3=O)cc1)=C\CC[C@@]1(C)O[C@@H]21 | -2.32% (active) | 29.1% | 89.4% | 82% | 32.1% | 109% | -75.5% (active) | -55.4% (active) | 94.3% | 101%
CC(C)(C)n1cc(-c2ccnc(NCCCNS(=O)(=O)c3ccc(F)cc3)c2)c(-c2cccc(F)c2)n1 | 14.3% | 28.1% | 54.8% | 69% | 79.2% | 75.3% | 68.6% | 74.8% | 78.9% | 52%
O=CC1(C2(C=O)c3ccccc3-c3ccccc32)c2ccccc2-c2ccccc21 | -32.3% (active) | -24% (active) | -49.9% (active) | -40.9% (active) | -76.4% (active) | -65% (active) | -76.4% (active) | -74.7% (active) | -4.62% (active) | -14% (active)
COc1ccc2[nH]cc(-c3nc(-c4c[nH]c5ccncc45)cs3)c2c1 | 0.735% (active) | -20% (active) | 38.6% | 45.3% | 47.3% | 86.3% | 64.7% | -13.2% (active) | 93.2% | 59.9%
Cc1cccc(Cl)c1NC(=O)c1ccc2nc(NC(=O)NCCN(C)C)sc2c1 | 66% | 94% | 85.7% | 85.4% | 95.3% | 64.2% | 109% | 114% | 81.8% | 118%
O=C(Cc1ccccc1)Nc1nc(O)c(/C=C2\C(=O)C=Cc3ccccc32)s1 | 104% | 106% | 97.5% | 104% | 100% | 83% | 102% | 102% | 97.8% | 96.7%
Fc1ccc(Nc2nc3nonc3nc2Nc2ccc(I)cc2)cc1 | -4.09% (active) | -11.6% (active) | 4.01% (active) | 37.5% | 17.8% | -24.5% (active) | 23.2% | 9.78% (active) | 8.99% (active) | 4.92% (active)
C[C@]12C=CC(=O)C=C1CCC1C2[C@@H](O)C[C@@]2(C)C1CC[C@]2(O)C(=O)COC(=O)CCC(=O)O (stereo not given in full) | 98% | 64.3% | 91.3% | 89.9% | 98.4% | 80.2% | 102% | 119% | 119% | 92.1%
CCOC(=O)c1[nH]c(=O)c2c(C)nc(-c3ccccc3)cc2c1O | 97% | 93.8% | 109% | 106% | 117% | 108% | 1.43% (active) | 105% | 98.4% | 103%
N#C/C(=C/c1ccc([N+](=O)[O-])cc1)n1nnc2cc(F)c(F)cc21 | 2.33% (active) | -18.7% (active) | 37.5% | 108% | 86.5% | 116% | 73.6% | 30.6% | 80.6% | 76.2%
Nc1nc2c([nH]1)c1[nH]c3ccccc3c1c1[nH]c3ccccc3c21 | -24.9% (active) | -22.7% (active) | 57.5% | 85.9% | 66.8% | 86.1% | 58.9% | 36.6% | 47.2% | 86.5%
O=C1NCCC12CCN(c1c(Cl)cncc1-c1ccc(O)cc1)CC2 | 94.3% | 85.5% | 89.1% | 83.6% | 105% | 85.4% | 69.2% | 104% | 101% | 91.8%
Cc1cc2c(O)c(-c3cc(Cl)ccc3Cl)c3sc(=O)oc3c2cc1C | 54.3% | 38.3% | 68.1% | 106% | 24.5% | 76.3% | 76.5% | 29.8% | 76.4% | 85.3%
O=C(Nc1ccc(-c2nc(N3CCOCC3)c3cccn3n2)cc1)Nc1cccnc1 | 11% | -12% (active) | 1.49% (active) | 10.1% | -10.7% (active) | -24.2% (active) | -19.2% (active) | 4.15% (active) | -32.3% (active) | 0.693% (active)
COC(=O)CCC(=O)C(=O)OC | -26.4% [10 mM] (active) | -8.65% [10 mM] (active) | 31.8% [10 mM] | 23.6% [10 mM] | 47.8% [10 mM] | 3.77% [10 mM] (active) | 9.89% [10 mM] (active) | 5.88% [10 mM] (active) | 25.2% [10 mM] | 33.1% [10 mM]
Fc1cc(F)cc(C(c2c[nH]c3ccccc23)c2c[nH]c3ccccc23)c1 | 106% | 95.2% | 102% | 88.8% | 116% | 117% | -6.52% (active) | 112% | 82% | 92.2%
CC1=C(CCC(C)N(C)Cc2ccc(OCCCN3CCCC3)cc2)C(C)(C)CCC1 (stereo not given) | -24.9% (active) | -14.3% (active) | 45.7% | 25.4% | 60.2% | 36.5% | 42.9% | 23.6% | 36.4% | 63%
CN1CCN(C(=O)c2ccc(NC(=O)Nc3ccc(-c4nc(N5CCOCC5)c5cccn5n4)cc3)cc2)CC1 | 3.45% (active) | -2.3% (active) | -3.62% (active) | 0.331% (active) | -20.2% (active) | -31.2% (active) | -29.2% (active) | -5.24% (active) | -28.9% (active) | 60.5%
C1=C(N2CCCC2)CCC1 | 112% | 95.4% | 104% | 86.2% | 98.8% | 131% | 108% | 106% | 102% | 104%
C=C(C)[C@@H]1CC[C@]2(C)[C@H](CC=C3[C@@H]4[C@H](C)[C@@H](C)CC[C@]4(CO)CC[C@]32C)[C@@]1(C)CCCN | -35.4% (active) | -33.7% (active) | -48.5% (active) | 60.6% | 5.39% (active) | 14.1% | 30% | 20.1% | 25.3% | 14.1%
CCCC(=O)NC(c1ccc2c(c1)OCO2)c1ccc2cccnc2c1O (stereo not given) | -16.1% (active) | 13.1% | 9.28% (active) | 34.2% | 14.5% | 14.8% | 5.54% (active) | 36.9% | 58.6% | 3.18% (active)

Reference: PubChem BioAssay (NCI)
